We go through 40 compounds from PubChem BioAssay (Tox21).

Records with an inconclusive call do not appear. Unmarked numbers belong to inactive results. Active and inactive are the calls of the source. Calls come from the whole dose curve.
% is set by controls: 0 for no effect and ±100 for the full control effect; potency is the fitted concentration of half-maximal effect.

This assay is described as follows: p53 small molecule agonists, cell-based qHTS assay with rat liver microsomes: qHTS cell viability counter screen (AID 1963580). Note: nearly all actives have a fitted effect of over 45% in size. The conditions noted are these: p53RE-bla HCT-116 + rat microsomes, ATP viability, 16 h; series mostly up to 66 µM; activity change, negative = cytotoxicity: at the top concentration. From the text: National Center for Advancing Translational Sciences [NCATS]
Division of Preclinical Innovation [DPI]
U.S. Environmental Protection Agency [EPA]
National Institutes of Environmental Health Sciences [NIEHS]
National Toxicology Program [NTP]
U.S. Food and Drug Administration [FDA]
p53, a tumor suppressor protein, is activated following cellular insult, including DNA damage and other cellular stresses. The activation of p53 regulates cell fate by inducing DNA repair, cell cycle arrest, apoptosis, or cellular senescence. The activation of p53, therefore, is a good indicator of DNA damage and other cellular stresses. The CellSensor p53RE-bla HCT-116 cell line contains a stably integrated beta-lactamase reporter gene under control of the p53 response elements. The activation of the reporter gene under culture conditions can be detected by fluorescence intensity. This cell line was used to screen the Tox21 10K compound library in the condition of presence of rat liver microsomes and to identify agonists that activate the p53 signaling pathway after in vitro metabolic activation (Ooka et al., Archive of Toxicology 96:1975-1987, 2022). The cytotoxicity of the Tox21 compound library against the p53 RE-bla HCT-116 cell line was tested in parallel by measuring the intra cellular ATP content in the same wells.
Tox21 Assay Protocol Summary:
The p53RE-bla cells were dispensed at 4,000cells/3ul/well in 1536-well black-clear bottom plates. After the assay plates were incubated at 37 C, 5% CO2 incubator for 5 hours, 23 nL of compounds dissolved in DMSO, positive controls or DMSO only was transferred to the assay plate. Following compound addition, 3 uL of rat liver microsomes (Molecular Toxicology, Boone, NC) at final concentration of 0.5 mg/mL and 1uL of B-Nicotinamide adenine dinucleotide 2'-phosphate (NADPH) at final concentration of 0.5 mg/mL were transferred to the assay plate. The plates were incubated at 37 C for 16 hours. 1 uL of LiveBLAzer detection mixture was added to each well and the plates were incubated at room temperature in the dark for 2 h. Fluorescence intensity at 460 and 530 nm emission and 405 nm excitation were measured by an Envision plate reader. For cell viability readout that measures cytotoxicity, 4 ul/well of CellTiter-Glo reagent was added into the assay plates using a Flying Reagent Dispenser. After 30 min incubation at room temperature, the luminescence intensity in the plates was measured using a ViewLux plate reader.
In general terms: qHTS replaces the single test concentration by a dilution series.
`O=C(O)c1c(Cl)ccc2cc(Cl)cnc12`: the “activity change, negative = cytotoxicity” value is -0.0772%.

`CC(=O)[O][Pb]([c]1ccccc1)([c]1ccccc1)[c]1ccccc1`: the Potency was 8.14 µM (active).

`CC(C)N(Cc1ccccc1)C(=O)C(C)(C)C`: the “activity change, negative = cytotoxicity” value was 14.6%.

As for `FC(F)OC(F)(F)C(F)Cl` (stereo not given), the “activity change, negative = cytotoxicity” value was -3.42%.

Take `CCCCOP(=O)(O)OCCCC`: the “activity change, negative = cytotoxicity” value was -11.6%.

In the case of `O=NN1CCNCC1`, the “activity change, negative = cytotoxicity” value is -1.41%.

With `COP(=O)(OC)O/C(C)=C/C(=O)N(C)C`, the “activity change, negative = cytotoxicity” value was -5.33%.

`FC(F)C(F)(F)OCC(Cn1cncn1)c1ccc(Cl)cc1Cl` (stereo not given): the “activity change, negative = cytotoxicity” value was -5.32%.

For `COP(=O)(OC)SCn1c(=O)oc2cc(Cl)cnc21`, the “activity change, negative = cytotoxicity” value is -2.27%.

As to `CCC1(c2cnc[nH]2)Cc2ccccc2C1`, the “activity change, negative = cytotoxicity” value was -2.05% [at 30.3 µM].

On to `CC[C@H](C)[C@H]1O[C@]2(C=C[C@@H]1C)C[C@@H]1C[C@@H](C/C=C(\C)[C@@H](O[C@H]3C[C@H](OC)[C@@H](O[C@H]4C[C@H](OC)[C@@H](O)[C@H](C)O4)[C@H](C)O3)[C@@H](C)/C=C/C=C3\CO[C@@H]4[C@H](O)C(C)=C[C@@H](C(=O)O1)[C@]34O)O2`, for which the “activity change, negative = cytotoxicity” value was -0.307% [at 30.3 µM].

For the compound `CCC(Cl)CCl` (stereo not given), the “activity change, negative = cytotoxicity” value is 1.78%.

Consider `ClCC(Cl)Cl`, for which the “activity change, negative = cytotoxicity” value is -0.205%.

Regarding `C[C@]12CC[C@H]3[C@@H](CCC4=CC(=O)CC[C@@H]43)[C@@H]1CC[C@@H]2OC(=O)CCc1ccco1`, the “activity change, negative = cytotoxicity” value is 0.721% [at 30.3 µM].

`CCOP(=S)(OCC)Oc1cc(-c2ccccc2)on1`: the “activity change, negative = cytotoxicity” value is -0.56%.

`COc1cc(C[C@@H](C)N)c(OC)cc1Br`: the “activity change, negative = cytotoxicity” value was 3.15%.

For the compound `Oc1cccc(Cl)c1Cl`, the “activity change, negative = cytotoxicity” value is -0.338%.

`CN(N=O)c1ccc([N+](=O)[O-])cc1`: the “activity change, negative = cytotoxicity” value was 1.03%.

As for `O=c1[nH]oc2c1CCNC2`, the “activity change, negative = cytotoxicity” value is 1.28% [at 30.3 µM].

In the case of `O=C(Cc1ccccc1)OCc1ccccc1`, the “activity change, negative = cytotoxicity” value is 4.44%.

`CCOP(=S)(OCC)Oc1cc(C)nc(N(CC)CC)n1`: the “activity change, negative = cytotoxicity” value is -3.54%.

As for `COP(=S)(OC)Oc1ccc([N+](=O)[O-])c(C)c1`, the “activity change, negative = cytotoxicity” value is -4.53%.

In the case of `Clc1c(Cl)c(Cl)c(Cl)c(Cl)c1Cl`, the activity change, negative = cytotoxicity was 3.81% [at 5.99 µM].

As for `CCOC(=O)/C=C(C)/C=C/C[C@@H](C)CCCC(C)C`, the “activity change, negative = cytotoxicity” value is -20.4%.

As for `CC/C(=N\OC/C=C/Cl)C1=C(O)CC(C2CCOCC2)CC1=O` (stereo not given), the “activity change, negative = cytotoxicity” value is 1.67%.

Consider `CC(C)CBr`, for which the “activity change, negative = cytotoxicity” value is 2.67%.

In the case of `CCOP(=S)(OCC)OC(Cl)C(Cl)(Cl)Cl` (stereo not given), the “activity change, negative = cytotoxicity” value was 1.39%.

For `O=C(O)COc1nc(Cl)c(Cl)cc1Cl`, the “activity change, negative = cytotoxicity” value is 6.52%.

In the case of `CN(C)C1CCCCC1`, the “activity change, negative = cytotoxicity” value was 0.426%.

In the case of `CCOC(=O)C1(c2ccccc2)CCN(CCc2ccc(N)cc2)CC1`, the “activity change, negative = cytotoxicity” value was -6.26% [at 30.3 µM].

Regarding `CN(C)CCc1c[nH]c2cccc(O)c12`, the “activity change, negative = cytotoxicity” value is 3.24%.

Turning to `Cc1nnc2n1-c1sc(CCC(=O)N3CCOCC3)cc1C(c1ccccc1Cl)=NC2`, the “activity change, negative = cytotoxicity” value was 2.04% [at 30.3 µM].

For `O=C1CCCCC1Cl` (stereo not given), the “activity change, negative = cytotoxicity” value is -0.112%.

On to `CC(Cc1ccccc1)NCCCCl` (stereo not given), for which the “activity change, negative = cytotoxicity” value is -2.35% [at 30.3 µM].

Consider `CCc1ccccc1N`, for which the “activity change, negative = cytotoxicity” value is 4.86%.

Turning to `Clc1ccccc1-c1ccccc1Cl`, the “activity change, negative = cytotoxicity” value was -3.78%.

For `FC(Cl)(Cl)C(F)(Cl)Cl`, the “activity change, negative = cytotoxicity” value is -6.44%.

Take `CCCCN(CCCC)C(=S)[S-].CCCCN(CCCC)C(=S)[S-].[Zn+2]`: the Potency is 3.63 µM (active).

In the case of `NNCCO`, the “activity change, negative = cytotoxicity” value is -2.52%.

`CCNc1nc(Cl)nc(NC(C)(C)C)n1`: the “activity change, negative = cytotoxicity” value was 0.354%.
